The nature of assay [1]: NCI Yeast Anticancer Drug Screen. Data for the rad50 strain (AID 155).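 Also: 0% = growth of vehicle-only cultures of the same strain.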 Particulars: S. cerevisiae rad50 strain growth inhibition, hits give high values. In outline:
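Relative growth inhibition (compound vs vehicle) was measured in yeast with a defined repair-gene alteration.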

A short description of assay [2]: NCI Yeast Anticancer Drug Screen. Data for the mec2-1 strain (AID 157). The note with it: S. cerevisiae mec2-1 strain, hits give high values. In outline: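 Each compound was tested on mec2-1 yeast, a strain altered in DNA damage repair or cell cycle control. Growth inhibition is reported relative to vehicle.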
The nature of assay [3]: NCI Yeast Anticancer Drug Screen. Data for the sgs1 mgt1 strain (AID 161).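 Also: 0% = growth of cultures given vehicle only.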 Particulars: S. cerevisiae sgs1 mgt1 strain, hits give high values. The procedure, abridged: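 Read-out: growth inhibition vs vehicle controls. Cells: mutant yeast strain deficient in DNA damage repair.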
Assay [4] in a line: NCI Yeast Anticancer Drug Screen. Data for the cln2 rad14 strain (AID 165).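 Also: 0% = growth equal to vehicle treated cultures.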 Particulars: S. cerevisiae cln2 rad14 strain, hits give high values. In outline: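 Test compounds were added to cln2 rad14 yeast cultures; inhibition of growth was then determined by comparison with vehicle treatment.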
Assay [5] can be described thus: NCI Yeast Anticancer Drug Screen. Data for the bub3 strain (AID 167). The note with it: S. cerevisiae bub3 mutant strain, hits give high values. The procedure, abridged:
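Screening used yeast with an engineered genetic alteration affecting cell cycle control. Compound-exposed cultures were compared with vehicle cultures, and reduced growth was taken as inhibition.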

Assay [6] is described as follows: NCI Yeast Anticancer Drug Screen. Data for the mlh1 rad18 strain (AID 175). Particulars: S. cerevisiae mlh1 rad18 strain growth inhibition, hits give high values. In outline:
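Inhibition values reflect reduced growth of mutant yeast versus vehicle-treated controls following compound exposure; the mutations affect DNA damage repair.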

[7] abbreviates: at 5.0 µM (retest, dose inferred, filed as 0.5).
Setting [8] is: at 50.0 µM (retest, dose inferred, filed as 5.0).

This is part of a sample that, as a whole, favours compounds with a hit. Of some 79,000 tested, about 15% had one in any assay. Values without a mark were called inactive. Active and inactive are the calls of the source. Rule as the data show it: active = growth inhibition above about 70%; inactive = the rest.

With `O=C1c2cc3c(cc2CC1Br)CCC3` (configuration not stated), the growth inhibition in assay [1] (setting [7]) is 99% (active); in assay [1] (setting [8]), 99% (active); in assay [1] (at 50.0 µM), 79.5% (active); in assay [2] (setting [7]), 99% (active); in assay [2] (setting [8]), 100% (active); in assay [2] (at 50.0 µM), 87% (active). Also, the growth inhibition in assay [3] (setting [7]) was 99% (active); in assay [3] (setting [8]), 99% (active); in assay [3] (at 50.0 µM), 88.3% (active); in assay [4] (setting [7]), 98% (active); in assay [4] (setting [8]) it was 99% (active); in assay [4] (at 50.0 µM) it was 90.2% (active). In addition, the growth inhibition in assay [5] (setting [7]) is 99% (active); in assay [5] (setting [8]), 99% (active); in assay [5] (at 50.0 µM), 89.5% (active); in assay [6] (setting [7]) it was 99% (active); in assay [6] (setting [8]), 99% (active); in assay [6] (at 50.0 µM), 92.4% (active).
On to `O=C(Nc1ccccc1-c1nn(C(=S)Nc2ccccc2)c(=S)n(C(=S)Nc2ccccc2)c1=O)C(F)(F)F`, for which the growth inhibition was 6% in assay [1] (setting [7]); 59% in assay [1] (setting [8]); 47.1% in assay [1] (at 50.0 µM); 2% in assay [2] (setting [7]); 87% (active) in assay [2] (setting [8]); 88.1% (active) in assay [2] (at 50.0 µM). Also, the growth inhibition in assay [3] (setting [7]) is 10%; in assay [3] (setting [8]), 77% (active); in assay [3] (at 50.0 µM) it was 46.5%; in assay [4] (setting [7]), 7%; in assay [4] (setting [8]), 38%; in assay [4] (at 50.0 µM), 17.2%. The growth inhibition was -41% in assay [5] (setting [7]); 50% in assay [5] (setting [8]); 15.4% in assay [5] (at 50.0 µM); 3% in assay [6] (setting [7]); 88% (active) in assay [6] (setting [8]); 81.5% (active) in assay [6] (at 50.0 µM).
For the compound `CSc1ncccc1C(=O)[O][Sn]([c]1ccccc1)([c]1ccccc1)[c]1ccccc1`, the growth inhibition was 100% (active) in assay [1] (setting [7]); 99% (active) in assay [1] (setting [8]); 97.3% (active) in assay [1] (at 50.0 µM); 100% (active) in assay [2] (setting [7]); 99% (active) in assay [2] (setting [8]); 97.9% (active) in assay [2] (at 50.0 µM). For the same compound, the growth inhibition was 100% (active) in assay [3] (setting [7]); 99% (active) in assay [3] (setting [8]); 97.7% (active) in assay [3] (at 50.0 µM); 99% (active) in assay [4] (setting [7]); 99% (active) in assay [4] (setting [8]); 86.7% (active) in assay [4] (at 50.0 µM). Besides, the growth inhibition in assay [5] (setting [7]) was 99% (active); in assay [5] (setting [8]) it was 99% (active); in assay [5] (at 50.0 µM), 97.5% (active); in assay [6] (setting [7]) it was 99% (active); in assay [6] (setting [8]) it was 99% (active); in assay [6] (at 50.0 µM) it was 96.8% (active).
Take `N#CC(C#N)=C1CCC(CC2CCCCC2)CC1` (configuration not stated): the growth inhibition in assay [1] (setting [7]) is -117%; in assay [1] (setting [8]), 96% (active); in assay [1] (at 50.0 µM), 98.6% (active); in assay [2] (setting [7]), -49%; in assay [2] (setting [8]), 96% (active); in assay [2] (at 50.0 µM) it was 98.6% (active). Further, the growth inhibition is -60% in assay [3] (setting [7]); 96% (active) in assay [3] (setting [8]); 98% (active) in assay [3] (at 50.0 µM); -56% in assay [4] (setting [7]); 97% (active) in assay [4] (setting [8]); 98.5% (active) in assay [4] (at 50.0 µM). The growth inhibition was -58% in assay [5] (setting [7]); 97% (active) in assay [5] (setting [8]); 98% (active) in assay [5] (at 50.0 µM); -92% in assay [6] (setting [7]); 96% (active) in assay [6] (setting [8]); 98.5% (active) in assay [6] (at 50.0 µM).
Regarding `CC(=Nc1ccc(N(C)C)cc1)c1ccccc1`, the growth inhibition in assay [1] (setting [7]) is -8%; in assay [1] (setting [8]) it was 60%; in assay [1] (at 50.0 µM) it was 69.7%; in assay [2] (setting [7]), -11%; in assay [2] (setting [8]) it was 78% (active); in assay [2] (at 50.0 µM), 54.8%. The growth inhibition is -5% in assay [3] (setting [7]); 70% (active) in assay [3] (setting [8]); 46% in assay [3] (at 50.0 µM); -26% in assay [4] (setting [7]); 53% in assay [4] (setting [8]); 45.4% in assay [4] (at 50.0 µM). Also, the growth inhibition was -15% in assay [5] (setting [7]); 88% (active) in assay [5] (setting [8]); 71.7% (active) in assay [5] (at 50.0 µM); -15% in assay [6] (setting [7]); 78% (active) in assay [6] (setting [8]); 71% (active) in assay [6] (at 50.0 µM).
In the case of `Cc1c2ccccc2c(CSC(=N)N)c2ccccc12`, the growth inhibition is 47% in assay [1] (setting [7]); 99% (active) in assay [1] (setting [8]); 99.5% (active) in assay [1] (at 50.0 µM); 22% in assay [2] (setting [7]); 99% (active) in assay [2] (setting [8]); 99.7% (active) in assay [2] (at 50.0 µM). For the same compound, the growth inhibition in assay [3] (setting [7]) is 9%; in assay [3] (setting [8]), 98% (active); in assay [3] (at 50.0 µM), 99.5% (active); in assay [4] (setting [7]) it was 26%; in assay [4] (setting [8]), 99% (active); in assay [4] (at 50.0 µM) it was 99.5% (active). Besides, the growth inhibition in assay [5] (setting [7]) was 7%; in assay [5] (setting [8]), 99% (active); in assay [5] (at 50.0 µM), 99.4% (active); in assay [6] (setting [7]), 30%; in assay [6] (setting [8]) it was 99% (active); in assay [6] (at 50.0 µM), 99.7% (active).
With `Cc1ccc(O)c(C(c2cccc(C(c3cc(C)ccc3O)c3cc(C)ccc3O)c2)c2cc(C)ccc2O)c1`, the growth inhibition in assay [1] (setting [7]) is 66%; in assay [1] (setting [8]), 94% (active); in assay [1] (at 50.0 µM), 95.5% (active); in assay [2] (setting [7]), 54%; in assay [2] (setting [8]), 97% (active); in assay [2] (at 50.0 µM), 95.4% (active). In addition, the growth inhibition was 31% in assay [3] (setting [7]); 97% (active) in assay [3] (setting [8]); 95% (active) in assay [3] (at 50.0 µM); 66% in assay [4] (setting [7]); 96% (active) in assay [4] (setting [8]); 91.6% (active) in assay [4] (at 50.0 µM). For the same compound, the growth inhibition in assay [5] (setting [7]) is 72% (active); in assay [5] (setting [8]), 96% (active); in assay [5] (at 50.0 µM), 95.7% (active); in assay [6] (setting [7]), 78% (active); in assay [6] (setting [8]), 96% (active); in assay [6] (at 50.0 µM), 95.8% (active).
As for `CN(C)CC(CN(C)C)C(=O)c1ccc(Oc2ccc(Cl)c(Cl)c2)cc1`, the growth inhibition in assay [1] (setting [7]) was 18%; in assay [1] (setting [8]) it was 96% (active); in assay [1] (at 50.0 µM), 93.9% (active); in assay [2] (setting [7]), 8%; in assay [2] (setting [8]), 97% (active); in assay [2] (at 50.0 µM) it was 96.8% (active). Besides, the growth inhibition in assay [3] (setting [7]) is 29%; in assay [3] (setting [8]) it was 98% (active); in assay [3] (at 50.0 µM), 96.7% (active); in assay [4] (setting [7]), 4%; in assay [4] (setting [8]) it was 95% (active); in assay [4] (at 50.0 µM), 93.5% (active). In addition, the growth inhibition in assay [5] (setting [7]) was 6%; in assay [5] (setting [8]) it was 98% (active); in assay [5] (at 50.0 µM), 94.8% (active); in assay [6] (setting [7]), 21%; in assay [6] (setting [8]), 96% (active); in assay [6] (at 50.0 µM), 96.3% (active).
For the compound `COC1C=COC2(C)Oc3c(C)c(O)c4c(O)c(c(C5SCCS5)c(O)c4c3C2=O)NC(=O)/C(C)=C\C=CC(C)C(O)C(C)C(O)C(C)C(OC(C)=O)C1C` (configuration not stated), the growth inhibition in assay [1] (setting [7]) is -3%; in assay [1] (setting [8]), 96% (active); in assay [1] (at 50.0 µM), 94.7% (active); in assay [2] (setting [7]), 1%; in assay [2] (setting [8]) it was 97% (active); in assay [2] (at 50.0 µM) it was 96.9% (active). For the same compound, the growth inhibition in assay [3] (setting [7]) was -5%; in assay [3] (setting [8]), 34%; in assay [3] (at 50.0 µM), 41.5%; in assay [4] (setting [7]), 14%; in assay [4] (setting [8]), 97% (active); in assay [4] (at 50.0 µM) it was 95% (active). Also, the growth inhibition was 2% in assay [5] (setting [7]); 99% (active) in assay [5] (setting [8]); 95.8% (active) in assay [5] (at 50.0 µM); 4% in assay [6] (setting [7]); 97% (active) in assay [6] (setting [8]); 95.4% (active) in assay [6] (at 50.0 µM).

Source of the values: PubChem BioAssay (NCI).
